“And” between values parts separate entries of the source, which are not always exact repeats. Identical values can stand only once. Results filed as inconclusive are left out. The source made the active and inactive calls.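 Rule for the calls, unless noted: active = normalized viability below 100% at a tested concentration; inactive = the rest.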

One may read the remaining activity as the signal under treatment as a percentage of the control signal. The term viability denotes a read-out of living cells in per cent, often relative to untreated cells. What is called AC50 is the concentration at which the activity in the assay is half-maximal.

The nature of assay [1]: compounds altering circadian rhythm period length – cell-based, LOPAC library, luminescence reporter (AID 2774; call rule not given here;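 note: values are relative to mean of DMSO wells on each plate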). To be noted: circadian reporter cells, at 7 µM, actives lie on both sides.
In assay [2] the test system is Aerobactin synthetase IucA (Klebsiella pneumoniae). The experiment in a line: inhibition of K. pneumoniae IucA enzyme – biochemical, Tocris library, absorbance (AID 1345561; call rule not given here;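 note: 100% = enzyme without compound and 0% = no enzyme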). The following applies: purified IucA enzyme assay, absorbance (OD) read-out; stronger effect = lower value;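 tested at 8 µM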.
Assay [3] can be described thus: viability loss in pontine glioma line – cell-based, SU-DIPG-XIII, MIPE4.0, CellTiter-Glo, qHTS, dose response (AID 1347061; cut-off not given, nearly all actives have AC50 up to about 37 µM;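 note: cells exposed to compound for 48 hours before readout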). The following applies: CellTiter-Glo ATP luminescence. For orientation: ATP-based viability assays read luminescence as a measure of living cells.
Assay [4] in a line: viability loss in pontine glioma line – cell-based, SU-DIPG-XIII, MIPE5.0, CellTiter-Glo, qHTS, dose response (AID 1347064; cut-off not given, nearly all actives have AC50 up to about 23 µM). The following applies: CellTiter-Glo ATP luminescence.
Assay [5] can be described thus: growth inhibition of DIPG cells – cell-based, MIPE4.0 library, CellTiter-Glo luminescence, qHTS (AID 1347066; cut-off not given, nearly all actives have AC50 up to about 30 µM;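 note: cells exposed to compound for 48 hours before readout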). The following applies: SU-DIPG-VI viability, CellTiter-Glo ATP luminescence.
The nature of assay [6]: JHH-DIPG-1 glioma cell viability, MIPE5.0 library, CellTiter-Glo luminescence, qHTS (AID 1347067; cut-off not given, nearly all actives have AC50 up to about 26 µM;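 note: cells exposed to compound for 48 hours before readout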). The following applies: JHH-DIPG-1 glioma viability, CellTiter-Glo ATP luminescence.
The nature of assay [7]: growth inhibition of DIPG cells – cell-based, MIPE5.0 library, qHTS (AID 1347068; cut-off not given, nearly all actives have IC50 up to about 30 µM). The following applies: SU-DIPG-XXV viability. For orientation: Quantitative high-throughput screening tests each substance at several concentrations.
The nature of assay [8]: viability loss with induced miR-34 in A549 – imaging, A549 dox-inducible miR-34, nuclei and caspase counts, primary screen (AID 1347080;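 active = compounds whose cell count with miR-34 switched on is under 0.7 times the count with it off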). The following applies: A549 miR-34 inducible, Hoechst nuclei count, 48 h.
Assay [9] can be described thus: galactose survival enhancers in mitochondrial complex I cybrids – cell-based, galactose medium, ATP luminescence, primary screen (AID 1645843;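 active = z-score of at least 1.8 in each of two replicates, scored against plate mean and spread of sample wells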;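 note: positive z means more ATP and so rescue of galactose-driven cybrid death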). The following applies: complex I mutant cybrid cells, 72 h, stronger effect = higher value.
Assay [10] is described as follows: P. berghei load reduction in hepatocytes – cell-based, HepG2, luciferase luminescence, HepG2 viability, primary screen (AID 624349; in the data active = parasite load remaining mostly below about 12%, no sharp cut-off; inactive = mostly above about 10%;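 note: 100% = mean of DMSO negative control wells on the same plate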). To be noted: P. berghei liver stage in HepG2, luciferase luminescence, concentration not given here; parasite load remaining: stronger effect = lower value; viability: measured here: HepG2 viability without parasites.
The nature of assay [11]: viability loss in pontine glioma line – cell-based, JHH-DIPG-1, MIPE4.0, CellTiter-Glo, qHTS, dose response (AID 1347062; cut-off not given, nearly all actives have AC50 up to about 27 µM). To be noted: JHH-DIPG-1 viability, CellTiter-Glo ATP luminescence.
Assay [12] is described as follows: compounds altering HSF1 focus formation in cells – imaging, Selleck Cancer Library (AID 1347162; in the data active = plate-normalised HSF1 focus index below about 0.46). To be noted: human cells, HSF1 nuclear foci imaging, at 10 µM; SSMD: measured here: HSF1 foci SSMD mean; cell count: measured here: cell number; plate-normalised HSF1 focus index: stronger effect = lower value.
Assay [13] can be described thus: MELAS cybrid and Rieske KO viability enhancers – cell-based, MELAS cybrids, Rieske KO mouse fibroblasts, CellTiter-Glo, primary screen (AID 1508586;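 active = mean z-score across replicates of 1.96 or higher in either the MELAS or the Rieske mutant cell line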;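 note: z relative to plate mean and SD of compound and empty wells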). The following applies: low glucose.
Assay [14] in a line: viability loss in pontine glioma line – cell-based, SU-DIPG-IV, MIPE4.0, CellTiter-Glo, qHTS, dose response (AID 1347063; cut-off not given, nearly all actives have AC50 up to about 30 µM;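 note: compound exposure lasted 48 hours before the viability readout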). To be noted: CellTiter-Glo ATP luminescence.
Assay [15] in a line: drug combination growth inhibition, ovarian cancer – cell-based, oncology-focused library, rucaparib conditional, profiling panel (AID 1508598). The following applies: patient-derived ovarian cancer cells, CellTiter-Glo viability, 144 h, stronger effect = lower value.
The nature of assay [16]: chitosan synthesis blockers in C. neoformans – flow cytometry, Cibacron Brilliant Red staining (AID 1347148; call rule not given here;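 note: compound exposure lasted three days at 37 degrees C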). The following applies: Cryptococcus neoformans chitosan, stronger effect = lower value; at 10 µM unless noted. (In general: A flow cytometer gives signals particle by particle.)
Setting [17] is: stronger effect = lower value, cell number ratio, induced over uninduced.
Setting [18] is: measured here: relative caspase fold change +Dox/-Dox.
Setting [19] is: measured here: total cells with miR-34 induction, stronger effect = lower value.
The mark [20] stands for this setting: measured here: total cells without miR-34 induction.
The mark [21] stands for this setting: MELAS cybrid survival, CellTiter-Glo 48 h, stronger effect = higher value.
Setting [22] is: Rieske KO mouse fibroblast survival, CellTiter-Glo 72 h.

Regarding `CCOC(=O)C1=C(C)NC(=S)NC1c1cccc(O)c1` (stereo not given), the period change in [1] is 0.16 h (inactive). For the same molecule, the remaining activity in [2] was 109% (inactive). Also, the molecule was classed as inactive in assay [3], in assay [4], in assay [5], in [6] and in [7]. The fold change in assay [8] (setting [17]) is 0.947 (inactive) and 1.05 (inactive); in assay [8] (setting [18]) it was 1 and 0.625. Further, the cell count is 2900 and 8090 in [8] (setting [19]); 3060 and 7690 in assay [8] (setting [20]). Besides, the z-score in [9] is 0.085 (inactive).

Take `CN1C(=O)C(Cc2c[nH]c3ccccc23)NC1=S` (stereo not given): the parasite load remaining in assay [10] is 48.6% (inactive). Besides, the viability in assay [10] was 96.5%. Further, the remaining activity in assay [2] was 89.8% (inactive). Also, the outcome in assay [3], in assay [11], in assay [4], in [5], in assay [6] and in assay [7] was inactive. For the same molecule, the fold change in assay [8] (setting [17]) is 0.887 (inactive) and 0.965 (inactive); in [8] (setting [18]), 0.523 and 1.02. Also, the cell count in [8] (setting [19]) is 7790 and 8210; in assay [8] (setting [20]), 8780 and 8510; in assay [12], 7350. Also, the SSMD in [12] worked out at 1.64. For the same molecule, the plate-normalised HSF1 focus index in assay [12] was 1.1 (inactive). The z-score in assay [13] (setting [21]) was -0.333 (inactive); in assay [13] (setting [22]), 0.34; in [9] it was 0.03 (inactive).

Take `O=C(O)c1ccc(-c2c[nH]c3ncc(-c4ccccc4)cc23)cc1C1CCCC1`: the remaining activity in assay [2] is 108% (inactive). For the same molecule, the result in [11], in [4] and in assay [6] was inactive. Besides, the concentration at half-maximal activity (AC50) in [14] is 372 nM (active). In addition, the fold change was 0.863 (inactive) and 0.894 (inactive) in assay [8] (setting [17]); 0.684 and 1.96 in assay [8] (setting [18]). Also, the cell count in assay [8] (setting [19]) was 2990 and 4050; in assay [8] (setting [20]), 3460 and 4530; in assay [12], 6900. In addition, the SSMD in assay [12] turned out to be 1.9. Besides, the plate-normalised HSF1 focus index in assay [12] was 1.11 (inactive). The z-score in assay [13] (setting [21]) was -0.208 (inactive); in assay [13] (setting [22]) it was -2.05; in assay [9], 0.065 (inactive). For the same molecule, the viability in [15] (at 0.000305 µM, OCI-C5x cells, with rucaparib 10 µM, 100% = cells with rucaparib alone) was 113% (inactive); in assay [15] (at 0.000305 µM, OCI-C5x cells, without rucaparib) it was 105% (inactive); in assay [15] (at 0.000305 µM, OCI-P5x cells, with rucaparib 20 µM, 100% = cells with rucaparib alone) it was 85.9% (active); in [15] (at 0.000305 µM, OCI-P5x cells, without rucaparib), 89.5% (active); in assay [15] (at 0.00122 µM, OCI-C5x cells, with rucaparib 10 µM, 100% = cells with rucaparib alone) it was 106% (inactive); in assay [15] (at 0.00122 µM, OCI-C5x cells, without rucaparib), 118% (inactive). Moreover, the viability in assay [15] (at 0.00122 µM, OCI-P5x cells, with rucaparib 20 µM, 100% = cells with rucaparib alone) was 90% (active); in assay [15] (at 0.00122 µM, OCI-P5x cells, without rucaparib), 99.6% (active); in assay [15] (at 0.00488 µM, OCI-C5x cells, with rucaparib 10 µM, 100% = cells with rucaparib alone), 112% (inactive); in assay [15] (at 0.00488 µM, OCI-C5x cells, without rucaparib), 120% (inactive); in assay [15] (at 0.00488 µM, OCI-P5x cells, with rucaparib 20 µM, 100% = cells with rucaparib alone) it was 101% (inactive); in assay [15] (at 0.00488 µM, OCI-P5x cells, without rucaparib), 100% (inactive). In addition, the viability in [15] (at 0.0195 µM, OCI-C5x cells, with rucaparib 10 µM, 100% = cells with rucaparib alone) was 118% (inactive); in [15] (at 0.0195 µM, OCI-C5x cells, without rucaparib) it was 115% (inactive); in assay [15] (at 0.0195 µM, OCI-P5x cells, with rucaparib 20 µM, 100% = cells with rucaparib alone), 97.8% (active); in [15] (at 0.0195 µM, OCI-P5x cells, without rucaparib), 103% (inactive); in assay [15] (at 0.0781 µM, OCI-C5x cells, with rucaparib 10 µM, 100% = cells with rucaparib alone), 95.5% (active); in [15] (at 0.0781 µM, OCI-C5x cells, without rucaparib), 112% (inactive). Further, the viability was 95.2% (active) in assay [15] (at 0.0781 µM, OCI-P5x cells, with rucaparib 20 µM, 100% = cells with rucaparib alone); 103% (inactive) in assay [15] (at 0.0781 µM, OCI-P5x cells, without rucaparib); 91.3% (active) in [15] (at 0.313 µM, OCI-C5x cells, with rucaparib 10 µM, 100% = cells with rucaparib alone); 116% (inactive) in [15] (at 0.313 µM, OCI-C5x cells, without rucaparib); 102% (inactive) in assay [15] (at 0.313 µM, OCI-P5x cells, with rucaparib 20 µM, 100% = cells with rucaparib alone); 102% (inactive) in assay [15] (at 0.313 µM, OCI-P5x cells, without rucaparib). For the same molecule, the viability was 88.1% (active) in [15] (at 1.25 µM, OCI-C5x cells, with rucaparib 10 µM, 100% = cells with rucaparib alone); 105% (inactive) in assay [15] (at 1.25 µM, OCI-C5x cells, without rucaparib); 93.8% (active) in assay [15] (at 1.25 µM, OCI-P5x cells, with rucaparib 20 µM, 100% = cells with rucaparib alone); 93.3% (active) in assay [15] (at 1.25 µM, OCI-P5x cells, without rucaparib); 65.2% (active) in [15] (at 5 µM, OCI-C5x cells, with rucaparib 10 µM, 100% = cells with rucaparib alone); 60.5% (active) in [15] (at 5 µM, OCI-C5x cells, without rucaparib). For the same molecule, the viability in assay [15] (at 5 µM, OCI-P5x cells, with rucaparib 20 µM, 100% = cells with rucaparib alone) is 92.6% (active); in assay [15] (at 5 µM, OCI-P5x cells, without rucaparib) it was 75.8% (active).

Regarding `O=C1Nc2ccc(I)cc2/C1=C/c1cc(Br)c(O)c(Br)c1`, in [1], the period change was -0.055 h (inactive). The remaining activity in [2] is 117% (inactive). Besides, the call in assay [11], in [4], in assay [5] and in [6] was inactive. The fold change is 0.983 (inactive) and 1.01 (inactive) and 0.869 (inactive) in assay [8] (setting [17]); 1.44 and 1.3 and 0.748 in assay [8] (setting [18]). Besides, the cell count in assay [8] (setting [19]) is 8580 and 4160 and 8980; in [8] (setting [20]) it was 8730 and 4120 and 10300. In addition, the fold fluorescence in [16] is 4.68 [at 96 µM] (inactive). The z-score in assay [9] is -0.635 (inactive) and -0.18 (inactive).

For the origin of these results see PubChem BioAssay.
